FAS TE block = blocks the thioesterase domain of human fatty acid synthase. recombinant FAS-TE, OMFH fluorogenic substrate, fluorescence endpoint. inhibition, % at 15 µM. AID 602261. P49327. 360,000 tested, 0.67% active;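 active = compounds whose normalised, plate-corrected inhibition of enzyme fluorescence in the single-dose primary screen is 50% or more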;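 also: 0% = DMSO with enzyme and 100% = substrate without enzyme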
PLCg1 inh = inhibitors of human phospholipase C gamma1. purified PLC-gamma1, fluorogenic substrate, fluorescence. inhibition, % at 12.2 µM. 370,000 tested, 0.84% active. AID 720700; in the data active = inhibition above about 9.5%
PLC-beta3 inh = PLC-beta3 (human) inhibition, primary screen | 370,000 tested, 0.18% active | Purified PLC-beta3, fluorogenic substrate, fluorescence | inhibition, % at 12.2 µM | AID 720704;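 also: 0% = median of compound wells on plate and 100% = full blocker control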
H9c2 protect = modulators protecting cardiomyocytes from myocardial damage; H9c2 cardiomyocytes, H2O2 injury protection, ATPLite, 2 h; AID 588492; protection from H2O2 cell death, % at 20 µM; 360,000 tested, 0.63% active;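 active = compounds giving at least 50% protection of heart cells from peroxide-induced death in the single-dose screen, raw or plate-pattern-corrected value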;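 also: 0% = DMSO wells with peroxide and 100% = DMSO wells without peroxide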
PLCgamma1 ctr = counter-screen for PLC-beta3 inhibitors: inhibitors of human PLC-gamma1; AID 743258; 3,300 tested, 3.1% active; purified PLC-gamma1, fluorogenic substrate, fluorescence; inhibition, % at 12.3 µM; shares compounds with PLCg1 inh; in the data active = inhibition above about 9.5%
PLCb3 confirm = confirmation of human PLC-beta3 inhibitors | AID 743261 | 3,300 tested, 1% active | inhibition, % at 12.3 µM | shares compounds with PLCg1 inh | purified PLC-beta3, fluorogenic substrate fluorescence
* hit, by the source's call; . = no result given. The list is not random: actives were taken first. Their share in the collection is about 2.2%. Rule as the data show it, unless noted: active = inhibition above about 11%; inactive = the rest.

SMILES	FAS TE block	PLCg1 inh	PLC-beta3 inh	H9c2 protect	PLCgamma1 ctr	PLCb3 confirm
O=S(=O)([N-]c1nc2ccccc2nc1-[n+]1ccccc1)c1ccc(F)cc1	-6	11*	-2	6	-7	-7
O=C(NCc1cccc(OC(F)(F)F)c1)c1cccc2c1C(=O)c1ccc(-c3ccc(F)cc3OCc3ccccc3)cc1S2(=O)=O	30	-5	0	-6	.	.
CC(C)(C)C(=O)Cn1c[n+](N)cn1	-10	10*	3	23	-5	-1
CCOCCn1c(CN2CCN(CCO)CC2)nc2c1c(=O)n(C)c(=O)n2C	-8	11*	0	10	0	-3
NC1=C(Br)C(=O)c2ncccc2C1=O	18	9.5*	6	-18	6	5
CS(=O)(=O)N(CCc1ccccc1)CC(=O)N1CCCCCC1	-3	2	13*	0	-7	-3
OC(CN1CCCCC1)CN1CCCCC1	-3	11*	-95	-6	-3	0
CC1CCC(NC(=O)C(NS(=O)(=O)c2cccc3nsnc23)C(C)C)CC1 (stereo unspecified)	-3	11*	-3	-3	3	2
N#CC(c1ccc(Cl)cc1)c1nc2ccccc2nc1C(F)(F)F (stereo unspecified)	19	-2	-1	-17	.	.
CC(=O)Nc1cccc(NC(C)=O)n1	-2	1	-2	-2	.	.
Cc1ccc(NC(=O)CCS(=O)(=O)c2ccccc2)cc1C	.	-1	-2	.	.	.
Cc1[nH]n(-c2ccccc2)c(=O)c1-c1ccc(Cl)cc1	-1	2	2	6	.	.
O=S1(=O)N=C2CCCCCN2C(c2ccc(Cl)cc2)N1 (stereo unspecified)	-5	10*	-2	5	4	3
COc1ccc(NS(=O)(=O)c2cc(NC(=O)c3ccncc3)ccc2N2CCOCC2)cc1	-5	2	1	-6	.	.
COc1ccc(OC)c(CN2C(=O)c3ccnn3CC2(C)c2nnnn2C2CCCC2)c1 (stereo unspecified)	.	1	3	.	.	.
O=C(NCc1ccc(C(=O)NCC2CCCO2)cc1)c1cccc(Br)c1 (stereo unspecified)	.	0	-2	.	.	.
Cc1c(N(C)C(=O)COc2ccc3ccccc3c2)c(=O)n(-c2ccccc2)n1C	-5	0	-2	-2	.	.
COC(=O)[C@]12C[C@H](CC(=O)NCc3ccccc3)C(=O)N(Cc3ccco3)C1=C[C@H](C(C)C)O[C@@H]2C1CC1	.	1	0	.	.	.
Cc1ccc(C(=O)N(CC(C)C)c2c(N)n(Cc3ccccc3)c(=O)[nH]c2=O)o1	-4	-6	-10	3	.	.
COc1ccc(NC(=O)CN(C)C(=O)C2CC(=O)N(Cc3ccc(C)cc3)C2)cc1 (stereo unspecified)	-6	12*	6	0	-4	-6
COC(=O)[C@H](C(C)C)N1Cc2nnn(Cc3ccc(C)cc3)c2-c2cc(F)ccc2S1(=O)=O	.	0	1	.	.	.
O=C1CC(NS(=O)(=O)c2ccc([N+](=O)[O-])cc2)CN1c1ccc2c(c1)OCCO2 (stereo unspecified)	9	3	-7	-8	.	.
CCOc1ccc(NC(=O)c2cccc(-n3cnnn3)c2)cc1	12	0	3	-2	.	.
CCc1ccc(C(=O)C(C)OC(=O)Cn2[nH]c(=O)c3ccccc3c2=O)cc1 (stereo unspecified)	3	-5	-5	44	.	.
O=c1[nH]n(-c2ccc(Cl)cc2)c(=O)c(Cl)c1Cl	1	9.8*	3	-3	-8	-7
SMILES	FAS TE block	PLCg1 inh	PLC-beta3 inh	H9c2 protect	PLCgamma1 ctr	PLCb3 confirm
CCC(=O)NCC[C@@H]1CCc2ccc3c(c21)CCO3	.	0	0	.	.	.
Cc1ccc(S(=O)(=O)N2[C@@H](c3ccc(Cl)cc3)C(C(=O)O)=CC[C@H]2c2ccc(Cl)cc2)cc1	22	9.8*	-7	0	-4	-4
COc1cc(OC)c2c(O)c3c(=O)cc(C)oc3c(-c3c(OC)cc4cc5c(c(O)c4c3O)C(=O)CC(C)(O)O5)c2c1 (stereo unspecified)	.	1	-7	.	.	.
CCOc1ncccc1C(=O)NCCN1C(=O)S/C(=C/c2cccs2)C1=O	23	13*	9	7	-2	2
Cc1ccc(CN2CCC(c3cc(-c4ccc(Cl)cc4)n[nH]3)CC2)cc1	6	11*	-2	-13	-3	-5
Cc1onc(-c2ccc(Cl)cc2)c1-c1ccn(S(=O)(=O)c2ccccc2)n1	.	10*	0	.	-3	-1
NC(=O)NCc1ccc(Cl)cc1	-11	12*	2	0	-4	-7
